The values that follow come from PubChem BioAssay.

Assay [1] is described as follows: antimalarial activity against Dd2 strain (AID 2302;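 active means growth inhibition above 50% at the single 2 µM test dose, taken to imply half-maximal potency below 2 µM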;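 further: 0% = DMSO untreated growth and 100% = chloroquine plus artemisinin killed control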). To be noted: P. falciparum Dd2 in RBCs, LDH growth readout, 72 h; at 2 µM; active compounds read high.
Assay [2] can be described thus: HepG2 cytotoxicity, primary screen, cytotoxicity control for P. falciparum antimalarial project, cell-based, ATP luminescence (AID 2303;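 active means inhibition above 50%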;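 further: 0% = DMSO wells and 100% = digitonin-killed cells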). The conditions noted are these: HepG2 viability, 24-48 h, at 10 µM, active compounds read high.
Assay [3] has as its target L-lactate dehydrogenase (Plasmodium falciparum (isolate CDC / Honduras)) (UniProt Q27743). Description: PfLDH activity inhibition – cell lysate, 3D7 strain, counter-screen for P. falciparum growth inhibition project (AID 2304).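 Further: 0% = vehicle and 100% = reference inhibitor.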 To be noted: P. falciparum 3D7 crude extract, LDH APAD/NBT absorbance; at 2 µM; active compounds read high. (In general: Counterscreens check selectivity or assay interference.)

The nature of assay [4]: inhibition of 3D7 malaria parasite growth – strain 3D7 (AID 2306).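 Further: 0% = DMSO wells and 100% = chloroquine plus artemisinin control wells.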 The conditions noted are these: P. falciparum 3D7 erythrocytic growth, LDH absorbance, 72 h; at 2 µM; active compounds read high.
For assay [5], the target named is Calcium-dependent protein kinase 1 (Plasmodium falciparum (isolate 3D7)) (UniProt P62344). Description: PfCDPK1 kinase inhibitors, biochemical, TCAMS library (AID 1159585; cut-off not given, nearly all actives have IC50 up to about 0.98 µM;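 further: inhibitors leave more ATP so luminescence rises with inhibition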). To be noted: recombinant PfCDPK1, Kinase-Glo ATP depletion luminescence. Background: Kinase-Glo reads ATP consumption through a luciferase reaction.
Assay [6] deals with Plasmodium falciparum protein kinase 6 (PK6, PF3D7_1337100) (UniProt Q8IDW1). The assay can be described thus: PfPK6 kinase inhibitors, biochemical, TCAMS library (AID 1159586). The conditions noted are these: recombinant PfPK6, Kinase-Glo ATP depletion luminescence.
In assay [7] the target is Protein kinase 7 (PK7), Plasmodium falciparum 3D7 (PF3D7_0213400) (UniProt Q7YTF7). The assay can be described thus: inhibition of Plasmodium PK7 catalytic activity – biochemical, TCAMS antimalarial set, Kinase-Glo luminescence (AID 1159587). The conditions noted are these: recombinant PfPK7, Kinase-Glo ATP depletion luminescence.
In assay [8] the target is Calcium-dependent protein kinase 4 (Plasmodium falciparum (isolate 3D7)) (UniProt Q8IBS5). Description: PfCDPK4 kinase inhibitors, biochemical, TCAMS library (AID 1159588; cut-off not given, nearly all actives have IC50 up to about 0.91 µM). The conditions noted are these: recombinant PfCDPK4, Kinase-Glo ATP depletion luminescence.

Structures are written as SMILES. Unmarked numbers belong to inactive results. For some of these results: Potency and affinity values are given separately. Active and inactive are the calls of the source. Unless noted, how the calls were made is not given here.

Sequence of Plasmodium falciparum protein kinase 6 (PK6, PF3D7_1337100) (Q8IDW1 1-305): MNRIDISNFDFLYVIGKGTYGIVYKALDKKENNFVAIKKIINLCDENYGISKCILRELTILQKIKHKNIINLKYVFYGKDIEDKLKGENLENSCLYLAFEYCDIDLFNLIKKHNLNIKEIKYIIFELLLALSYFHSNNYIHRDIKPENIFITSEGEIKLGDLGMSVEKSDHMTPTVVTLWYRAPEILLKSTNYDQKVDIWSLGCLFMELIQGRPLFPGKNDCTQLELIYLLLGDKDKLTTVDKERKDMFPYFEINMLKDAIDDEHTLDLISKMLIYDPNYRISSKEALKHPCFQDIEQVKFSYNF
Sequence of Calcium-dependent protein kinase 1 (Plasmodium falciparum (isolate 3D7)) (P62344 whole entry, looked up): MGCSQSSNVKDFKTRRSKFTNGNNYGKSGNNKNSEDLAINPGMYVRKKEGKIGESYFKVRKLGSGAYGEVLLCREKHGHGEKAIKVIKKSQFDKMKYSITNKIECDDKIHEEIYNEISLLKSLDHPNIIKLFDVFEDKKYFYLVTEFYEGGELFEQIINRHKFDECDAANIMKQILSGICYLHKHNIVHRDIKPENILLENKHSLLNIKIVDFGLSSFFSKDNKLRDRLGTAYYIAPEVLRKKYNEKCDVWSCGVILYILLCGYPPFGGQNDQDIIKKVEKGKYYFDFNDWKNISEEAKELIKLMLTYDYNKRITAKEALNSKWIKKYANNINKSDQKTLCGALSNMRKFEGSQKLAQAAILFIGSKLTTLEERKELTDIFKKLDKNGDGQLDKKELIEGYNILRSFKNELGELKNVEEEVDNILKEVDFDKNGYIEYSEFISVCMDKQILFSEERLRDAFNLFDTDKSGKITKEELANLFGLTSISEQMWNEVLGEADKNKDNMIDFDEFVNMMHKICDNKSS
Sequence of Calcium-dependent protein kinase 4 (Plasmodium falciparum (isolate 3D7)) (Q8IBS5 whole entry, looked up): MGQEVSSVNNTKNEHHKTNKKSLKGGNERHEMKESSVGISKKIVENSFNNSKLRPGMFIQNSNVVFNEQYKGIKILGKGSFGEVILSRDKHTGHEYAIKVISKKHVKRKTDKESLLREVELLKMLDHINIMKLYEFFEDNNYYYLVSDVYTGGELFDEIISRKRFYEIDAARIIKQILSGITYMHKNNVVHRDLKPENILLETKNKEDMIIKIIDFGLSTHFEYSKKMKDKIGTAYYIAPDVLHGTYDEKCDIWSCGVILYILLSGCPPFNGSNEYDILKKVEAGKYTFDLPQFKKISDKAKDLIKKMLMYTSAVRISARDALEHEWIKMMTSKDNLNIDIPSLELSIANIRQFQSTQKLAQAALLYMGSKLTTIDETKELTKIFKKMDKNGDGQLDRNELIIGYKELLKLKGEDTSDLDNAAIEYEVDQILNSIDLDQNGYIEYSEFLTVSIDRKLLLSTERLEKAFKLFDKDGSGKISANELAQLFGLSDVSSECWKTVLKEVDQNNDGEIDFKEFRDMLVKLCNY
Sequence of L-lactate dehydrogenase (Plasmodium falciparum (isolate CDC / Honduras)) (Q27743 whole entry, looked up): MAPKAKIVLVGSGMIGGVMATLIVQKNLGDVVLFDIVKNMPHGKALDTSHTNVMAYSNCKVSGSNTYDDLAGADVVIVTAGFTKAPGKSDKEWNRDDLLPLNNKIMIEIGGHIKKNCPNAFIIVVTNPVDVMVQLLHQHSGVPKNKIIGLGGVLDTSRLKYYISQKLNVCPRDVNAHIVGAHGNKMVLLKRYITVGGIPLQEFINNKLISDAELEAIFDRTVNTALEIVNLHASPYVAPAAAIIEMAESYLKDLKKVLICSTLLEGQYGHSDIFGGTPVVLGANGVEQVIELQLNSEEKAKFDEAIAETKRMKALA
Sequence of Protein kinase 7 (PK7), Plasmodium falciparum 3D7 (PF3D7_0213400) (Q7YTF7 1-343): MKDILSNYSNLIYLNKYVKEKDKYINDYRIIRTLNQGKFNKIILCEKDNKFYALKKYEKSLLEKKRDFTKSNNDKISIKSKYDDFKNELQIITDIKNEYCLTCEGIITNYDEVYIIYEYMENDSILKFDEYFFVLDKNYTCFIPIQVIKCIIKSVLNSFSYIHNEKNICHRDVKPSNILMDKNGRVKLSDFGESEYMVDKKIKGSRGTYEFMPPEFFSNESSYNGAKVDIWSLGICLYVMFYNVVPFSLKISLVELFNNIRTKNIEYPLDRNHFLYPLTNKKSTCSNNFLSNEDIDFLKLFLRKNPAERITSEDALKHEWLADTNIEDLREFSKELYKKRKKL

Take `CN1CCN(CCCN(Cc2csc(-c3ccc(CNCc4ccccc4)cc3)n2)C(=O)Nc2ccc3ccccc3c2)CC1`: the growth inhibition is 63% (active) in assay [1] and 94% (active) in assay [4]. Besides, the inhibition (usually the relative decrease from the control value, in per cent) in assay [2] is 12%; in assay [3], 3%. The result in assay [5], in assay [6], in assay [7] and in assay [8] was inactive.
For `COc1cccc(CCNCc2ccc(-c3cccc(CNC4CCCC4)c3)cc2)c1`, the growth inhibition is 45% in assay [1] and 101% (active) in assay [4]. Besides, the inhibition in assay [2] is 14%; in assay [3] it was -4%. Also, the result in assay [5], in assay [6], in assay [7] and in assay [8] was inactive.
Consider `Cc1cccc2[nH]c(-c3cccc(-c4ccc(NC(=O)Cc5cnc[nH]5)cc4)c3)nc12`, for which the growth inhibition in assay [1] is 93% (active); in assay [4], 101% (active). Also, the inhibition in assay [2] is 4%; in assay [3], -3%. In addition, the outcome in assay [5], in assay [6], in assay [7] and in assay [8] was inactive.
As to `Cc1cc(N[C@@H](CC(C)C)C(=O)NC2CCCC2)nc(NCc2ccccc2C)n1`, the growth inhibition in assay [1] is 44%; in assay [4] it was 98% (active). Also, the inhibition in assay [2] was 2%; in assay [3], -3%. Besides, the outcome in assay [5], in assay [6], in assay [7] and in assay [8] was inactive.
With `CCCC(C)Nc1nc(C)cc(N[C@@H](Cc2ccccc2)C(=O)NCCOc2ccccc2)n1` (stereo not given in full), the growth inhibition in assay [1] is 68% (active); in assay [4] it was 101% (active). Besides, the inhibition is 10% in assay [2] and -1% in assay [3]. Moreover, the result in assay [5], in assay [6], in assay [7] and in assay [8] was inactive.
Take `Cc1cc(=O)oc2c1ccc1oc(C(O)c3ccc(Cl)cc3)c(C)c12` (stereo not given): the growth inhibition in assay [1] is 96% (active); in assay [4], 95% (active). Also, the inhibition in assay [2] is -7%; in assay [3], 1%. Further, the result in assay [5], in assay [6], in assay [7] and in assay [8] was inactive.
`CN(C)c1ccc(-c2csc(C(=O)NC3CCCCN(CCC(C)(C)C)C3)c2)cc1` (stereo not given): the growth inhibition is 68% (active) in assay [1] and 91% (active) in assay [4]. The figures for the inhibition in assay [2] and in assay [3] were 10% and 4%, respectively. Besides, the result in assay [5], in assay [6], in assay [7] and in assay [8] was inactive.
For the compound `O=C(NC1CCCCC1)C1CCCN(C(=O)c2ccc(O)c(-c3ccc(Cl)c(Cl)c3)c2)C1` (stereo not given), the growth inhibition is 42% in assay [1] and 89% (active) in assay [4]. The inhibition is 22% in assay [2] and 0% in assay [3]. Also, the result in assay [5], in assay [6], in assay [7] and in assay [8] was inactive.
Take `Cc1cc(N(C)C)nc(Nc2ccc(NC(=O)c3ccc(F)cc3)cc2)n1`: the growth inhibition in assay [1] was 21%; in assay [4], 100% (active). Moreover, the values for the inhibition in assay [2] and in assay [3] were 8% and -3%, respectively. Besides, the result in assay [5], in assay [6], in assay [7] and in assay [8] was inactive.
Take `Cc1[nH]c(C)c(-c2ccc(-c3cc(C(F)(F)F)cc(C(F)(F)F)c3)nc2)c(=O)c1Br`: the growth inhibition in assay [1] was 96% (active); in assay [4] it was 98% (active). The figures for the inhibition in assay [2] and in assay [3] were 18% and 0%, respectively. The result in assay [5], in assay [6], in assay [7] and in assay [8] was inactive.
Regarding `O=C(N[C@H]1CCN(Cc2ccc(OCCCN3CCCCC3)cc2)C1)c1ccc(Oc2ccccc2)cc1`, the growth inhibition in assay [1] was 11%; in assay [4], 96% (active). The values for the inhibition in assay [2] and in assay [3] were 56% (active) and 6%, respectively. In addition, the outcome in assay [5], in assay [6], in assay [7] and in assay [8] was inactive.
With `COc1nc2c(N3CCN(CCNCc4ccc5c(n4)NC(=O)CO5)CC3)ccnc2cc1F`, the growth inhibition in assay [1] was 9%; in assay [4], 101% (active). In addition, the inhibition in assay [2] was 18%; in assay [3] it was -2%. Further, the result in assay [5], in assay [6], in assay [7] and in assay [8] was inactive.
Regarding `c1ccc2[nH]c(Nc3ccc(Nc4nc5ccccc5[nH]4)cc3)nc2c1`, the growth inhibition in assay [1] was 27%; in assay [4] it was 98% (active). Besides, the values for the inhibition in assay [2] and in assay [3] were -3% and 1%, respectively. For the same compound, the outcome in assay [5], in assay [6], in assay [7] and in assay [8] was inactive.
Turning to `CN(C)CCNC(=O)N1CCCN(c2ncnc3cc(-c4ccc(Cl)cc4)sc23)CC1`, the growth inhibition in assay [1] was 21%; in assay [4], 98% (active). Besides, the figures for the inhibition in assay [2] and in assay [3] were 41% and 4%, respectively. For the same compound, the result in assay [5], in assay [6], in assay [7] and in assay [8] was inactive.
As for `CN1CCC(Oc2ccc(CN3CC[C@H](NC(=O)c4cccc(C#N)c4)C3)c3ccccc23)C1` (stereo not given in full), the growth inhibition in assay [1] is 30%; in assay [4], 97% (active). The inhibition is 10% in assay [2] and -1% in assay [3]. The outcome in assay [5], in assay [6], in assay [7] and in assay [8] was inactive.
`Clc1ccc2c(NCc3ccccn3)ccnc2c1`: the growth inhibition in assay [1] and in assay [4] was 99% (active) each time. The inhibition in assay [2] is 0%; in assay [3], -4%. Also, the result in assay [5], in assay [6], in assay [7] and in assay [8] was inactive.
For the compound `O=C(Cc1cnc[nH]1)Nc1cccc(-c2ccc(-c3nc4ccc(F)cc4[nH]3)s2)c1`, the growth inhibition is 94% (active) in assay [1] and 101% (active) in assay [4]. The inhibition in assay [2] was 4%; in assay [3], -12%. Also, the outcome in assay [5], in assay [6], in assay [7] and in assay [8] was inactive.
In the case of `CC(C)NCc1ccc(-c2cccc(CN3CCC(c4ccccc4)CC3)c2)c(C(=O)NCC2CCCCC2)c1`, the growth inhibition is 76% (active) in assay [1] and 98% (active) in assay [4]. The inhibition was 42% in assay [2] and -5% in assay [3]. In addition, the outcome in assay [5], in assay [6], in assay [7] and in assay [8] was inactive.
Turning to `Cc1ccc2nc(-c3cc(-c4ccc(OCc5ccccc5)cc4)cnc3N)[nH]c2c1`, the values for the growth inhibition in assay [1] and in assay [4] were 87% (active) and 91% (active), respectively. In addition, the values for the inhibition in assay [2] and in assay [3] were 33% and 1%, respectively. Further, the outcome in assay [5], in assay [6], in assay [7] and in assay [8] was inactive.
Turning to `Cc1cc(OCC2CCN(c3ccc(C(=O)NC4CC4)cn3)CC2)ccc1F`, the figures for the growth inhibition in assay [1] and in assay [4] were 95% (active) and 94% (active), respectively. Besides, the results for the inhibition in assay [2] and in assay [3] were 6% and 3%, respectively. The outcome in assay [5], in assay [6], in assay [7] and in assay [8] was inactive.
